Measured values as given in the antibiotic and cytotoxicity screens of Wong et al. (2023).
In all, about 39,000 compounds went through this assay and about 1,500 (3.8%) were called active. Only a selection was taken, and actives are over-represented in it overall.

The compounds below were run on HSkMC (human skeletal muscle cells) (assay: cytotoxicity call (relative viability < 0.9)). Conditions: 10 µM.

Structure (SMILES)	cytotoxicity call
OC1(c2ccc(Cl)c(C(F)(F)F)c2)CCN(CCCC(c2ccc(F)cc2)c2ccc(F)cc2)CC1 [listing 2 of 2 here]	active
O=C(O)c1ccc(CCO)s1	inactive
COc1ccc(NC(=O)N(C)C[C@H]2OCCCC[C@@H](C)Oc3ccc(NS(=O)(=O)c4ccc(Cl)cc4)cc3C(=O)N([C@@H](C)CO)C[C@H]2C)cc1	inactive
Cc1noc(C)c1NC(=O)Nc1ccc2c(c1)C(=O)N([C@@H](C)CO)C[C@H](C)[C@H](CN(C)C(=O)Nc1ccc(C(F)(F)F)cc1)OCCCC[C@H](C)O2	inactive
C[C@H]1CN([C@@H](C)CO)C(=O)Cc2cc(NC(=O)Nc3ccc(C(F)(F)F)cc3)ccc2O[C@H]1CN(C)Cc1ccccc1	active
COc1ccc(S(=O)(=O)Nc2ccc3c(c2)C(=O)N([C@H](C)CO)C[C@H](C)[C@@H](CN(C)C(=O)Nc2ccccc2)OCCCC[C@@H](C)O3)cc1	inactive
C[C@@H]1CN([C@@H](C)CO)C(=O)c2cc(NC(=O)CCCN(C)C)ccc2O[C@H]1CN(C)Cc1ccc(C(=O)O)cc1	inactive
O=C(CN1CCOCC1)N[C@H]1CC[C@H](CCNC(=O)Nc2cc(F)ccc2F)O[C@H]1CO	inactive
Cc1ccc(S(=O)(=O)Nc2ccc3c(c2)C(=O)N([C@H](C)CO)C[C@@H](C)[C@H](CN(C)Cc2ccc(C(F)(F)F)cc2)OCCCC[C@H](C)O3)cc1	active
C[C@@H]1CN([C@@H](C)CO)C(=O)c2cc(-c3cccc(C(=O)N(C)C)c3)cnc2O[C@@H]1CN(C)S(=O)(=O)c1cccc(F)c1	inactive
Cc1ccc(S(=O)(=O)Nc2ccc3c(c2)C(=O)N([C@H](C)CO)C[C@@H](C)[C@H](CN(C)S(=O)(=O)c2ccc(F)cc2)OCCCC[C@@H](C)O3)cc1	inactive
CN1C(=O)c2cc(NC(=O)C3CCCC3)ccc2OC[C@@H]2O[C@H](CC(=O)NCCc3ccncc3)CC[C@@H]21	inactive
Cc1noc(C)c1NC(=O)Nc1ccc2c(c1)C(=O)N([C@@H](C)CO)C[C@H](C)[C@@H](CN(C)Cc1ccc(C(=O)Nc3ccccc3N)cc1)O2	inactive
Cc1noc(C)c1S(=O)(=O)N(C)C[C@@H]1OCCCC[C@@H](C)Oc2ccc(NC(=O)Nc3ccc(F)cc3)cc2C(=O)N([C@@H](C)CO)C[C@H]1C	inactive
C[C@H]1CN([C@@H](C)CO)C(=O)c2cccc(NC(=O)Nc3ccc4c(c3)OCO4)c2O[C@@H]1CN(C)Cc1ccc(-c2ccccc2)cc1	inactive
CCCC(=O)Nc1ccc2c(c1)OC[C@@H](C)N(C(=O)CN1CCOCC1)C[C@@H](C)[C@H](OC)CN(C)C2=O	inactive
Cc1ccc(S(=O)(=O)Nc2ccc3c(c2)CC(=O)N([C@H](C)CO)C[C@H](C)[C@H](CN(C)Cc2ccc(Oc4ccccc4)cc2)O3)cc1	inactive
C[C@@H]1CN([C@H](C)CO)C(=O)c2cc(NC(=O)NC3CCCCC3)ccc2O[C@@H](C)CCCCO[C@@H]1CN(C)CC1CCCCC1	inactive
COc1cccc(S(=O)(=O)N2C[C@H](O)COC[C@@H]3O[C@@H](CC(=O)NCCCN4CCOCC4)CC[C@H]32)c1	inactive
COc1ccc2c3c([nH]c2c1)[C@H](CO)N(Cc1ccc(cc1)Cl)C[C@]13CCN(CC1)Cc1ccccc1	active
CC1(C)CCC2(C(=O)O)CCC3(C)C(=CCC4C5(C)CCC(O)C(C)(C)C5CCC43C)C2C1 (stereo unspecified)	inactive
COc1ccc(NC(=O)Nc2ccc3c(c2)C(=O)N([C@H](C)CO)C[C@@H](C)[C@H](CN(C)S(=O)(=O)c2ccc(Cl)cc2)OCCCC[C@H](C)O3)cc1	inactive

Structure (SMILES)	cytotoxicity call
C[C@H](CO)N1C[C@H](C)[C@@H](CN(C)C(=O)Nc2ccc(C(F)(F)F)cc2)Oc2ccc(NC(=O)Nc3ccc(C(F)(F)F)cc3)cc2CC1=O	inactive
c1ccc(CNc2nn[nH]n2)cc1	inactive
CN(Cc1ccc(/C=C/C(=O)Nc2ccc(-c3ccccc3)cc2N)cc1)CC12CC3CC(CC(C3)C1)C2	active
C[C@@H]1CN([C@@H](C)CO)C(=O)c2cccc(NC(=O)Nc3ccc(C(F)(F)F)cc3)c2O[C@H]1CN(C)S(=O)(=O)c1ccc(Cl)cc1	inactive
C[C@@H]1CN([C@H](C)CO)C(=O)c2cc(NS(=O)(=O)c3cn(C)cn3)ccc2O[C@@H]1CN(C)C(=O)Nc1ccc2c(c1)OCO2	inactive
C[C@H]1CN([C@@H](C)CO)C(=O)Cc2cc(NC(=O)CCCCCC(=O)Nc3ccccc3N)ccc2O[C@@H]1CN(C)Cc1ccc(C(F)(F)F)cc1	inactive
C[C@H](CO)N1C[C@H](C)[C@@H](CN(C)C(=O)Nc2cccc3ccccc23)OCCCC[C@H](C)Oc2ccc(NC(=O)Nc3ccc(F)cc3)cc2C1=O	inactive
C[C@@H]1CN([C@H](C)CO)C(=O)Cc2cc(NC(=O)C3CCCCC3)ccc2O[C@H]1CN(C)C(=O)Nc1ccc(C(F)(F)F)cc1	inactive
CCS(=O)(=O)NCC[C@H]1CC[C@H](NC(=O)Cc2ccccn2)[C@H](CO)O1	inactive
COc1ccc(NC(=O)Nc2ccc3c(c2)C(=O)N([C@@H](C)CO)C[C@H](C)[C@H](CN(C)Cc2ccc(C(F)(F)F)cc2)OCCCC[C@@H](C)O3)cc1	inactive
C[C@@H]1CCCCO[C@H](CN(C)Cc2ccc(Cl)c(Cl)c2)[C@H](C)CN([C@@H](C)CO)C(=O)c2cc(NC(=O)C3CCCCC3)ccc2O1	inactive
C[C@H](CO)N1C[C@H](C)[C@H](CN(C)C(=O)C2CCCCC2)OCCCC[C@H](C)Oc2ccc(NC(=O)Nc3ccc4c(c3)OCO4)cc2C1=O	inactive
CC(C)NC(=O)N(C)C[C@@H]1OCCCC[C@H](C)Oc2ccc(NC(=O)Nc3ccc(C(F)(F)F)cc3)cc2C(=O)N([C@H](C)CO)C[C@@H]1C	active
C[C@H](CO)N1C[C@H](C)[C@H](CN(C)C(=O)Nc2cccc3ccccc23)Oc2ncc(C#Cc3ccc(F)cc3)cc2C1=O	inactive
C[C@@H]1CCCCO[C@@H](CN(C)Cc2ccc(C(=O)O)cc2)[C@@H](C)CN([C@@H](C)CO)C(=O)c2cc(NC(=O)Nc3ccc(C(F)(F)F)cc3)ccc2O1	inactive
C[C@@H]1CCCCO[C@@H](CN(C)C(=O)c2ccccc2)[C@@H](C)CN([C@H](C)CO)C(=O)c2cc(NC(=O)Nc3ccc(C(F)(F)F)cc3)ccc2O1	inactive
COc1ccc(-c2ccccc2)cc1NC(=O)c1ccc2nc(C)c(N(C)C(=O)CCc3ccccc3)n2c1	inactive
COc1ccc(S(=O)(=O)Nc2ccc3c(c2)C(=O)N([C@H](C)CO)C[C@@H](C)[C@H](CN(C)S(=O)(=O)c2ccc(F)cc2)O3)cc1	inactive
C[C@@H]1CCCCO[C@H](CN(C)C(=O)Nc2cccc3ccccc23)[C@@H](C)CN([C@H](C)CO)C(=O)c2cc(NS(=O)(=O)c3ccc(Cl)cc3)ccc2O1	active
C[C@@H]1CN([C@H](C)CO)C(=O)c2cc(NC(=O)Nc3ccc(F)cc3)ccc2O[C@@H]1CN(C)Cc1ccc(C(F)(F)F)cc1	inactive
C[C@@H]1CCCCO[C@@H](CN(C)Cc2ccc(Cl)c(Cl)c2)[C@@H](C)CN([C@@H](C)CO)C(=O)c2cc(NS(=O)(=O)c3cn(C)cn3)ccc2O1	inactive
C[C@H]1CCCCO[C@H](CN(C)C(=O)Nc2cccc3ccccc23)[C@@H](C)CN([C@@H](C)CO)C(=O)c2cc(NC(=O)c3ccncc3)ccc2O1	inactive

Structure (SMILES)	cytotoxicity call
COc1ccccc1CN(C)C[C@H]1OCc2ccccc2-c2c(n(C)c3ccccc23)C(=O)N([C@@H](C)CO)C[C@H]1C	inactive
C[C@H](CO)N1C[C@H](C)[C@H](CN(C)C(=O)Nc2ccc(C(F)(F)F)cc2)OCCCC[C@H](C)Oc2ccc(NS(=O)(=O)c3ccccc3)cc2C1=O	inactive
C[C@@H]1CN([C@H](C)CO)C(=O)c2cc(NS(=O)(=O)c3cccs3)ccc2O[C@@H](C)CCCCO[C@@H]1CN(C)C(=O)c1ccccc1	inactive
CCNC(=O)C[C@H]1C=C[C@H](NC(=O)C2CC2)[C@@H](CO)O1	inactive
C[C@@H]1CN([C@H](C)CO)C(=O)c2cc(NC(=O)Nc3ccc(C(F)(F)F)cc3)ccc2O[C@@H]1CN(C)C(=O)Nc1ccc(F)cc1	active
OC1(c2ccc(Cl)c(C(F)(F)F)c2)CCN(CCCC(c2ccc(F)cc2)c2ccc(F)cc2)CC1 [listing 1 of 2 here]	active
COc1cc2nccc(Oc3ccc(NC(=O)c4cn(C(C)C)c(=O)n(-c5ccc(F)cc5)c4=O)cc3F)c2cc1OC	active
C[C@@H]1CN([C@H](C)CO)C(=O)Cc2cc(NC(=O)Nc3ccc(F)cc3)ccc2O[C@H]1CN(C)Cc1ccc(Oc2ccccc2)cc1	active
O=C(Cc1ccncc1)NCC[C@H]1CC[C@H](NC(=O)C2CCOCC2)[C@H](CO)O1	inactive
N[C@@H]1CCCN(c2c(Br)cnc3[nH]cc(NC(=O)C4CC4)c23)C1	active
C[C@@H]1CN([C@@H](C)CO)C(=O)Cc2cc(NS(C)(=O)=O)ccc2O[C@H]1CN(C)Cc1ccc(C(F)(F)F)cc1	inactive
COc1ccc(NC(=O)N(C)C[C@H]2Oc3ccc(NC(=O)Nc4ccc(C(F)(F)F)cc4)cc3C(=O)N([C@@H](C)CO)C[C@@H]2C)cc1	inactive
CCc1ccccc1C(=O)N1CCC[C@@H](Cn2cc(C(C)(C)N)nn2)C1	inactive
O=C(CN1CCOCC1)N[C@@H]1CC[C@@H](CCNC(=O)C2CCC2)O[C@@H]1CO	inactive
C[C@@H]1CN([C@H](C)CO)C(=O)CCCn2nncc2CO[C@@H]1CN(C)Cc1cccc2c1OCCCO2	inactive
C[C@@H]1CN([C@@H](C)CO)C(=O)Cc2cc(NS(C)(=O)=O)ccc2O[C@@H]1CN(C)C(=O)Nc1ccc2c(c1)OCO2	inactive
O=C(C[C@@H]1C[C@H]2c3cc(NC(=O)Nc4ccccc4F)ccc3O[C@H]2[C@H](CO)O1)NCc1ccc(Oc2ccccc2)cc1	inactive
C[C@@H]1CCCCO[C@@H](CN(C)Cc2ccc(C(=O)Nc3ccccc3N)cc2)[C@@H](C)CN([C@H](C)CO)C(=O)c2cc(NC(=O)Nc3ccc4c(c3)OCO4)ccc2O1	inactive
COc1ccc(S(=O)(=O)Nc2ccc3c(c2)C(=O)N([C@H](C)CO)C[C@H](C)[C@H](CN(C)Cc2ccc(-c4ccccc4)cc2)O3)cc1	inactive
Cc1ccc(S(=O)(=O)Nc2ccc3c(c2)CC(=O)N([C@H](C)CO)C[C@H](C)[C@@H](CN(C)Cc2ccncc2)O3)cc1	inactive
C[C@@H]1CN([C@H](C)CO)C(=O)c2cc(C#C[C@@H](C)O)cnc2O[C@@H]1CN(C)C(=O)Nc1ccc(C(F)(F)F)cc1	inactive
Cc1noc(C)c1NC(=O)Nc1ccc2c(c1)C(=O)N([C@H](C)CO)C[C@@H](C)[C@H](CN(C)C(=O)Nc1cccc3ccccc13)OCCCC[C@@H](C)O2	inactive
